# Experimental data taken from ChEMBL document CHEMBL3433997, “St. Jude Leishmania screening dataset” (2016).
# Target: Solute carrier family 2, facilitated glucose transporter member 1 (Homo sapiens) (UniProt P11166)
# Assay: ST_JUDE_LEISH: Cytotoxicity at 2uM final concentration against transgenic Leishmania Mexicana promastigotes LmGLUT1 that are glucose transport deficient and complemented with the human glucose transporter GLUT1. Activity is measured by DNA content using SYBR green in vitro
# Type: functional
# Solute carrier family 2, facilitated glucose transporter member 1 (Homo sapiens), sequence (P11166 whole entry): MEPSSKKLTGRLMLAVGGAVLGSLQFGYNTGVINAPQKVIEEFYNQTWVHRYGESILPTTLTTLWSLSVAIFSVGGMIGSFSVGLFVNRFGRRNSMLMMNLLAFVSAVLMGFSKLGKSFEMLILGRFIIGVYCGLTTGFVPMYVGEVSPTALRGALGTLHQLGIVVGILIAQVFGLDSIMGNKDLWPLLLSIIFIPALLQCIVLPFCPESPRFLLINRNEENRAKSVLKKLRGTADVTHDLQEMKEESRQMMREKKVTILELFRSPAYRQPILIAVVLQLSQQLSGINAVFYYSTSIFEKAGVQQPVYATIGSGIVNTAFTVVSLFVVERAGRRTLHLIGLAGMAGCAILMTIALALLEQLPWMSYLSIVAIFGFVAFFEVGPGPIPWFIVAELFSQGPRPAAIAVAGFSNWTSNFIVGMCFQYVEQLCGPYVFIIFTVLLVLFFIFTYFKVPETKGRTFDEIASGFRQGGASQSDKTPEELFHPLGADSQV
row,SMILES,inhibition
1,CC(C)(CNC(=O)C1CCN(Cc2ccc(Cl)cc2)CC1)c1nc(-c2ccc(Cl)c(O)c2)c(-c2ccncc2)[nH]1,6.62%
2,Cc1ccc(C(=O)NCC2CCN(c3ccc(C(F)(F)F)cc3NC(=O)c3ccco3)CC2)cn1,2.76%
3,CC(C)CCNCc1ccc(OCc2cccc(C(=O)Nc3ccccc3)c2)c(I)c1,3.34%
4,N#Cc1ccc(-n2cc(C(=O)Nc3ccc4c(c3)CCN(C3CCC3)CC4)c(C(F)(F)F)n2)cc1,7.01%
5,CCCC(C)NC(=O)[C@H]1CNCCN1C(=O)CCCc1ccccc1 (stereo partly drawn),8.59%
6,O=C(/C=C/c1ccc(Cl)c(Cl)c1)NCCCCCN1CCC(NC(=O)Nc2cccc(Cl)c2F)CC1,-0.8%
7,COc1cc2nccc(Nc3cccc(Oc4ccccc4)c3)c2cc1OC,12.8%
8,COc1ccc2cc(C=NNc3nc4ccccc4[nH]3)c(Cl)nc2c1,-0.3%
9,O=C(NCCNc1ccnc(Nc2ccc(F)cc2)n1)Nc1ccc2c(c1)OCO2,1.78%
10,Cc1cc(N2CCOCC2)nc(Nc2ccc(NC(=O)Nc3ccc(F)cc3)cc2)n1,-0.56%
11,Cc1ccc(NC(=S)N2CCCN(CCCCCNC(=O)/C=C/c3ccc(Cl)c(Cl)c3)CC2)cc1Cl,-0.25%
12,Nc1nc(N)c2nc(C3CC=CCC3)c(N)nc2n1 (stereo not drawn),2.95%
13,CC(C)CCn1c(Sc2ccc(C#N)c([N+](=O)[O-])c2)nnc1-c1cccc(Cl)c1,9.63%
14,Nc1ccn([C@@H]2O[C@H](COC(c3ccccc3)(c3ccccc3)c3ccccc3)[C@@H](O)[C@@H]2O)c(=O)n1,3.1%
15,COc1cccc2c(NCc3ccccc3)nc(NCCCN3CCCCC3C)nc12 (stereo not drawn),67.7%
16,O=C(NC1CCC(N2CCC(c3nc4ccccc4s3)CC2)CC1)c1cc2ccccc2[nH]1 (stereo not drawn),-0.44%
17,CN1CCC(N2CCN(Cc3cccc(-c4ccc(-c5nc6cc(F)ccc6[nH]5)cc4)c3)CC2)CC1,2.43%
18,Cc1cccc2nc(-c3ccc(-c4cccc(NC(=O)CN5CCN(C)CC5)c4)s3)[nH]c12,-0.82%
19,CCN(CC)CCN(Cc1ccc(-c2ccc(C(F)(F)F)cc2)cc1)C(=O)Cn1c(CCc2cc(F)c(F)c(F)c2)nc(=O)c2ccccc21,9.62%
20,c1ccc(-c2cc(NCCCCNc3cc(-c4ccccc4)nc4ccccc34)c3ccccc3n2)cc1,6.88%

row,SMILES,inhibition
1,COc1ccc2nccc([C@@H](O)CN3CCC(NCC(O)Cc4ccccc4)CC3)c2c1 (stereo partly drawn),-0.38%
2,O=c1c2sc(-c3ccc(Cl)cc3)cc2ncn1Cc1ccc(OCCN2CCCC2)c2ccccc12,4.34%
3,COc1ccc(CNC(=O)c2cnc3cc(-c4c(C)noc4C)ccc3c2Nc2ccccc2C(C)(C)C)cc1,3.17%
4,COc1cc2c(cc1OC)-c1cc(=Nc3c(C)cc(C)cc3C)n(C)c(=O)n1CC2,0.22%
5,O=C(c1ccc(-c2ccc(-c3nc4cc(C(F)(F)F)ccc4[nH]3)s2)cc1)N1CCCCC1CN1CCC(O)C1 (stereo not drawn),7.23%
6,COc1ccc(Br)cc1/C=C/C(=O)Nc1cccc(C2CCCN(C)C2)c1 (stereo not drawn),6.13%
7,N#Cc1cccc(C(=O)Nc2ccc(-c3ccc(CN4CCCC4)cc3)cc2)c1,7.84%
8,Cc1ccc(C(=O)Nc2cc(S(=O)(=O)N3CCCC3)ccc2OCC(F)(F)F)cc1,3.23%
9,O=C(NCc1ccccc1)Nc1ccc(-c2ccc(-c3nc4cc(C(F)(F)F)ccc4[nH]3)cc2)cc1,2.91%
10,Cn1ccc2c3c(N)nc(N)nc3ccc21,0.43%
11,NC(=O)c1cccc(CN2Cc3ccccc3OC3(CCN(Cc4c[nH]c5cnccc45)CC3)C2)c1,0.63%
12,CCc1ccccc1NC(=O)CN1CCN(c2ncnc3scc(-c4ccc(F)cc4)c23)CC1,1.81%
13,Cn1nc(-c2ccc(Cl)cc2)c2cc(C(=O)NCCN3CCOCC3)sc21,-0.16%
14,CN1CCN(CCCCCCNc2c3ccccc3nc3ccccc23)CC1,27.1%
15,CC(C)(C)C(=O)Nc1c(-c2cc(=O)oc3cc4c(cc23)CCC4)oc2ccccc12,4.02%
16,CS(=O)(=O)N1CC2(CCN(CCC(NC(=O)NCc3ccccc3Cl)c3ccc(Cl)c(Cl)c3)CC2)c2ccccc21 (stereo not drawn),1.26%
17,CN1CC[C@@H](Oc2cc(Nc3nc(-c4ccc(C#N)cc4)cs3)ccc2Cl)C1,5.3%
18,c1ccc(CCNCc2ccc(-c3ccc(CNc4ccc5ncccc5c4)cc3)cc2)cc1,9.9%
19,CN(C)c1ccc(-c2csc(C(=O)NC3CCCCN(CCC(C)(C)C)C3)c2)cc1 (stereo not drawn),2.51%

# Target: Hexose transporter 1 (Plasmodium falciparum) (UniProt O97467)
# Assay: ST_JUDE_LEISH: Cytotoxicity at 2uM final concentration against transgenic Leishmania Mexicana promastigotes LmPfHT that are glucose transport deficient and complemented with the Plasmodium falciparum hexose transporter. Activity is measured by DNA content using SYBR green in vitro
# Type: functional
row,SMILES,inhibition
1,CC(C)(CNC(=O)C1CCN(Cc2ccc(Cl)cc2)CC1)c1nc(-c2ccc(Cl)c(O)c2)c(-c2ccncc2)[nH]1,6.8%
2,Cc1ccc(C(=O)NCC2CCN(c3ccc(C(F)(F)F)cc3NC(=O)c3ccco3)CC2)cn1,-2.99%
3,CC(C)CCNCc1ccc(OCc2cccc(C(=O)Nc3ccccc3)c2)c(I)c1,3.14%
4,N#Cc1ccc(-n2cc(C(=O)Nc3ccc4c(c3)CCN(C3CCC3)CC4)c(C(F)(F)F)n2)cc1,6.79%
5,CCCC(C)NC(=O)[C@H]1CNCCN1C(=O)CCCc1ccccc1 (stereo partly drawn),7.9%
6,O=C(/C=C/c1ccc(Cl)c(Cl)c1)NCCCCCN1CCC(NC(=O)Nc2cccc(Cl)c2F)CC1,-0.65%
7,COc1cc2nccc(Nc3cccc(Oc4ccccc4)c3)c2cc1OC,14.4%
8,COc1ccc2cc(C=NNc3nc4ccccc4[nH]3)c(Cl)nc2c1,0.04%
9,O=C(NCCNc1ccnc(Nc2ccc(F)cc2)n1)Nc1ccc2c(c1)OCO2,0.82%
10,Cc1cc(N2CCOCC2)nc(Nc2ccc(NC(=O)Nc3ccc(F)cc3)cc2)n1,-2.91%
11,Cc1ccc(NC(=S)N2CCCN(CCCCCNC(=O)/C=C/c3ccc(Cl)c(Cl)c3)CC2)cc1Cl,-1.02%
12,Nc1nc(N)c2nc(C3CC=CCC3)c(N)nc2n1 (stereo not drawn),3.81%
13,CC(C)CCn1c(Sc2ccc(C#N)c([N+](=O)[O-])c2)nnc1-c1cccc(Cl)c1,9.97%
14,Nc1ccn([C@@H]2O[C@H](COC(c3ccccc3)(c3ccccc3)c3ccccc3)[C@@H](O)[C@@H]2O)c(=O)n1,4.86%
15,COc1cccc2c(NCc3ccccc3)nc(NCCCN3CCCCC3C)nc12 (stereo not drawn),50.8%
16,O=C(NC1CCC(N2CCC(c3nc4ccccc4s3)CC2)CC1)c1cc2ccccc2[nH]1 (stereo not drawn),-2.33%
17,CN1CCC(N2CCN(Cc3cccc(-c4ccc(-c5nc6cc(F)ccc6[nH]5)cc4)c3)CC2)CC1,3.05%
18,Cc1cccc2nc(-c3ccc(-c4cccc(NC(=O)CN5CCN(C)CC5)c4)s3)[nH]c12,-1.13%
19,CCN(CC)CCN(Cc1ccc(-c2ccc(C(F)(F)F)cc2)cc1)C(=O)Cn1c(CCc2cc(F)c(F)c(F)c2)nc(=O)c2ccccc21,9.17%
20,c1ccc(-c2cc(NCCCCNc3cc(-c4ccccc4)nc4ccccc34)c3ccccc3n2)cc1,7.17%

row,SMILES,inhibition
1,COc1ccc2nccc([C@@H](O)CN3CCC(NCC(O)Cc4ccccc4)CC3)c2c1 (stereo partly drawn),-3.2%
2,O=c1c2sc(-c3ccc(Cl)cc3)cc2ncn1Cc1ccc(OCCN2CCCC2)c2ccccc12,2.61%
3,COc1ccc(CNC(=O)c2cnc3cc(-c4c(C)noc4C)ccc3c2Nc2ccccc2C(C)(C)C)cc1,4.17%
4,COc1cc2c(cc1OC)-c1cc(=Nc3c(C)cc(C)cc3C)n(C)c(=O)n1CC2,2.72%
5,O=C(c1ccc(-c2ccc(-c3nc4cc(C(F)(F)F)ccc4[nH]3)s2)cc1)N1CCCCC1CN1CCC(O)C1 (stereo not drawn),5.1%
6,COc1ccc(Br)cc1/C=C/C(=O)Nc1cccc(C2CCCN(C)C2)c1 (stereo not drawn),5.55%
7,N#Cc1cccc(C(=O)Nc2ccc(-c3ccc(CN4CCCC4)cc3)cc2)c1,6.53%
8,Cc1ccc(C(=O)Nc2cc(S(=O)(=O)N3CCCC3)ccc2OCC(F)(F)F)cc1,4.19%
9,O=C(NCc1ccccc1)Nc1ccc(-c2ccc(-c3nc4cc(C(F)(F)F)ccc4[nH]3)cc2)cc1,4.48%
10,Cn1ccc2c3c(N)nc(N)nc3ccc21,1.8%
11,NC(=O)c1cccc(CN2Cc3ccccc3OC3(CCN(Cc4c[nH]c5cnccc45)CC3)C2)c1,1.28%
12,CCc1ccccc1NC(=O)CN1CCN(c2ncnc3scc(-c4ccc(F)cc4)c23)CC1,3.65%
13,Cn1nc(-c2ccc(Cl)cc2)c2cc(C(=O)NCCN3CCOCC3)sc21,1.5%
14,CN1CCN(CCCCCCNc2c3ccccc3nc3ccccc23)CC1,19.4%
15,CC(C)(C)C(=O)Nc1c(-c2cc(=O)oc3cc4c(cc23)CCC4)oc2ccccc12,4.1%
16,CS(=O)(=O)N1CC2(CCN(CCC(NC(=O)NCc3ccccc3Cl)c3ccc(Cl)c(Cl)c3)CC2)c2ccccc21 (stereo not drawn),1.46%
17,CN1CC[C@@H](Oc2cc(Nc3nc(-c4ccc(C#N)cc4)cs3)ccc2Cl)C1,5.47%
18,c1ccc(CCNCc2ccc(-c3ccc(CNc4ccc5ncccc5c4)cc3)cc2)cc1,1.61%
19,CN(C)c1ccc(-c2csc(C(=O)NC3CCCCN(CCC(C)(C)C)C3)c2)cc1 (stereo not drawn),2.15%
